According to PubChem BioAssay (NCATS):
Records with an inconclusive call do not appear. The source made the active and inactive calls. Calls come from the whole dose curve; as a rule, active = well fitted curve in the direction sought with a large enough effect; inconclusive = small, poorly fitted or top-dose-only effect, or another doubt; inactive = no such curve, though single readings can be large; an effect the other way counts as inactive or inconclusive.

Experiments:
CRL-7250 = normal cell line; test: Cytotoxic Profiling of Annotated Libraries Using Quantitative High-Throughput Screening (AID 1296008); settings: Five cell lines viability, CellTiter-Glo ATP luminescence, 48-72 h; max response: stronger effect = lower value; note: nearly all actives have a fitted effect of over 60% in size; for max response: % is set by controls: 0 for no effect and ±100 for the full control effect
Method in brief: (§1)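 Compounds were pin-transferred onto cells and incubated 48 or 72 hr at 37 degree Celsius, 95% humidity. CellTiter-Glo was added, plates sat 10 min at room temperature, then ATP-coupled luminescence was imaged as the viability read-out.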

HEK293 = test: as above; settings: Five cell lines viability, CellTiter-Glo ATP luminescence, 48-72 h; max response: stronger effect = lower value
Method in brief: as §1

HaCat = test: as above; settings: Five cell lines viability, CellTiter-Glo ATP luminescence, 48-72 h; max response: stronger effect = lower value
Method in brief: as §1

KB-3-1 = test: as above; settings: Five cell lines viability, CellTiter-Glo ATP luminescence, 48-72 h; max response: stronger effect = lower value
Method in brief: as §1

NIH3T3 [1] = test: as above; settings: Five cell lines viability, CellTiter-Glo ATP luminescence, 48-72 h; max response: stronger effect = lower value
Method in brief: as §1

NIH3T3 [2] = test: qHTS assay to identify novel small-molecules to repurpose for Merkel cell carcinoma treatment (AID 1296009); settings: MCC and control cell lines, CellTiter-Glo viability, 72 h; at 44.8 µM (top of the series) unless noted; note: nearly all actives have a fitted effect of over 60% in size
Method in brief: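 Luminescence from CellTiter-Glo, read 10 min after addition at room temperature, reported viability following a 72 hr, 37 degree celsius treatment with NPC or MIPE compounds in titration; values normalized to plate controls.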

C33A = test: Primary qHTS to identify gynecologic anti-cancer compounds using libraries of approved drugs and bioactive compounds (AID 1345084); settings: Gynecologic cancer cell panel viability, ATPlite luminescence, 48 h; series mostly up to 57.5 µM; note: % is set by controls: 0 for no effect and ±100 for the full control effect; nearly all actives have a fitted effect of over 55% in size
Method in brief: (§2)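 In this quantitative HTS, cell killing is estimated from loss of ATP-dependent luciferase light. Cells see five compound concentrations over a 48 h exposure.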

CAOV3 = test: as above; settings: Gynecologic cancer cell panel viability, ATPlite luminescence, 48 h; series mostly up to 57.5 µM
Method in brief: as §2

CASKI = test: as above; settings: Gynecologic cancer cell panel viability, ATPlite luminescence, 48 h; series mostly up to 57.5 µM
Method in brief: as §2

Es-2 = test: as above; settings: Gynecologic cancer cell panel viability, ATPlite luminescence, 48 h; series mostly up to 57.5 µM
Method in brief: as §2

HeLa = test: as above; settings: Gynecologic cancer cell panel viability, ATPlite luminescence, 48 h; series mostly up to 57.5 µM
Method in brief: as §2

Hek293T = test: as above; settings: Gynecologic cancer cell panel viability, ATPlite luminescence, 48 h, control line for the selectivity index; series mostly up to 57.5 µM
Method in brief: as §2

JEG-3 = test: as above; settings: Gynecologic cancer cell panel viability, ATPlite luminescence, 48 h; series mostly up to 57.5 µM
Method in brief: as §2

CC1=C2C(=O)C=C(CO)C2C2OC(=O)C(CS(=O)(=O)O)C2C(OC(=O)Cc2ccc(O)cc2)C1 (stereo not drawn)
inactive: outcome (CRL-7250) | max response (HEK293) -5.22% | max response (HaCat) -1.36% | max response (KB-3-1) -6.7% | outcome (NIH3T3 [1]) | outcome (NIH3T3 [2]) inactive [at 17.4 µM] | Potency (C33A) | Potency (CAOV3) | outcome (CASKI) | Potency (Es-2) | Potency (HeLa) | Potency (Hek293T) | Potency (JEG-3)

CCOC(=O)c1ccc(NC2CCCCC2)c(N)c1
inactive: outcome (CRL-7250) | max response (HEK293) -10.7% | max response (HaCat) -10.7% | max response (KB-3-1) -6.34% | outcome (NIH3T3 [1]) | outcome (NIH3T3 [2]) | Potency (C33A) | Potency (CAOV3) | outcome (CASKI) | Potency (Es-2) | Potency (HeLa) | Potency (Hek293T) | Potency (JEG-3)

CC(=O)OC1C(C)C2C(OC3OC(CO)C(O)C(O)C3O)OC=C(C(=O)O)C2C1OC(=O)c1ccccc1 (stereo not drawn)
inactive: outcome (CRL-7250) | max response (HEK293) 1.6% | max response (HaCat) -7.28% | outcome (KB-3-1) | outcome (NIH3T3 [1]) | outcome (NIH3T3 [2]) inactive [at 17.4 µM] | Potency (C33A) | Potency (CAOV3) | outcome (CASKI) | Potency (Es-2) | Potency (HeLa) | Potency (Hek293T) | Potency (JEG-3)

C=Cc1cc2oc(-c3ccc(O)c(F)c3)nc2cc1O
inactive: outcome (CRL-7250) | max response (HEK293) -3.32% | max response (HaCat) -11% | outcome (KB-3-1) | outcome (NIH3T3 [1]) | outcome (NIH3T3 [2]) | Potency (C33A) | Potency (CAOV3) | outcome (CASKI) | Potency (Es-2) | Potency (Hek293T) | Potency (JEG-3)

O=C(O)c1ccnc2cc(C(OCC3CCC(F)(F)CC3)c3ccccc3Cl)[nH]c12 (stereo not drawn)
inactive: max response (CRL-7250) 2.57% | max response (HEK293) 4.55% | max response (HaCat) -20.6% | max response (KB-3-1) 8.39% | outcome (NIH3T3 [1]) | outcome (NIH3T3 [2]) | Potency (C33A) | Potency (CAOV3) | outcome (CASKI) | Potency (Es-2) | Potency (Hek293T) | Potency (JEG-3)

C[C@]1(OC(=O)/C=C\c2ccc(O)cc2)C[C@@H](O)[C@]2(O)C=CO[C@@H](O[C@@H]3O[C@H](CO)[C@@H](O)[C@H](O)[C@H]3O)C12 (stereo partly drawn)
inactive: max response (CRL-7250) -13.5% | max response (HEK293) -4.97% | max response (HaCat) -23.9% | outcome (KB-3-1) | outcome (NIH3T3 [1]) | outcome (NIH3T3 [2]) inactive [at 17.4 µM] | Potency (C33A) | Potency (CAOV3) | outcome (CASKI) | Potency (Es-2) | Potency (HeLa) | Potency (Hek293T) | Potency (JEG-3)

CC(/C=C/C=C(\C)C(=O)O[C@@H]1O[C@H](CO[C@@H]2O[C@H](CO)[C@@H](O)[C@H](O)[C@H]2O)[C@@H](O)[C@H](O)[C@H]1O)=C\C=C\C=C(C)\C=C\C=C(/C)C(=O)O[C@@H]1C[C@](O)(C(=O)O)C[C@@H](O)[C@H]1OC(=O)/C=C/c1ccc(O)c(O)c1
inactive: max response (CRL-7250) -12.4% | max response (HEK293) 2.1% | max response (HaCat) 1.58% | max response (KB-3-1) 5.86% | outcome (NIH3T3 [1]) | outcome (NIH3T3 [2]) inactive [at 9.27 µM] | activity change, negative = cytotoxicity (C33A) 17.9% [at 11.6 µM] | activity change, negative = cytotoxicity (CAOV3) -20% [at 11.6 µM] | activity change, negative = cytotoxicity (CASKI) 21.7% [at 11.6 µM] | activity change, negative = cytotoxicity (Es-2) 1.04% [at 11.6 µM] | activity change, negative = cytotoxicity (HeLa) 2.81% [at 11.6 µM] | activity change, negative = cytotoxicity (Hek293T) -2.06% [at 11.6 µM] | activity change, negative = cytotoxicity (JEG-3) 7.27% [at 11.6 µM]

CC(=O)OC1(C)CC(O)C2(O)C=COC(OC3OC(CO)C(O)C(O)C3O)C12 (stereo not drawn)
inactive: outcome (CRL-7250) | max response (HEK293) 4.36% | max response (HaCat) 0.0573% | max response (KB-3-1) 3.54% | outcome (NIH3T3 [1]) | outcome (NIH3T3 [2]) inactive [at 17.4 µM] | Potency (C33A) | Potency (CAOV3) | outcome (CASKI) | Potency (Es-2) | Potency (HeLa) | Potency (Hek293T) | Potency (JEG-3)

CC1OC(OC2C(OC3C(O[C@H]4CC[C@@]5(C)C(CC[C@]6(C)C5CC=C5C7CC(C)(C)CC(O)[C@]7(C)CC[C@]56C)C4(C)C)OC(C(=O)O)C(O)C3O)OCC(O)C2O)C(O)C(O)C1O (stereo partly drawn)
inactive: outcome (CRL-7250) | max response (HEK293) 4.82% | max response (HaCat) -11.3% | max response (KB-3-1) 9.21% | outcome (NIH3T3 [1]) | outcome (NIH3T3 [2]) inactive [at 9.27 µM] | activity change, negative = cytotoxicity (C33A) 14% [at 11.6 µM] | activity change, negative = cytotoxicity (CAOV3) 4.78% [at 11.6 µM] | activity change, negative = cytotoxicity (CASKI) -6.68% [at 11.6 µM] | activity change, negative = cytotoxicity (Es-2) 1.85% [at 11.6 µM] | activity change, negative = cytotoxicity (HeLa) 7.99% [at 11.6 µM] | activity change, negative = cytotoxicity (Hek293T) -2.65% [at 11.6 µM] | activity change, negative = cytotoxicity (JEG-3) 6.46% [at 11.6 µM]

O=C(/C=C/C=C/c1ccc2c(c1)OCO2)N1CCCCC1
inactive: outcome (CRL-7250) | max response (HEK293) 3% | max response (HaCat) 0.66% | max response (KB-3-1) 3.15% | outcome (NIH3T3 [1]) | outcome (NIH3T3 [2]) | Potency (C33A) | Potency (CAOV3) | outcome (CASKI) | Potency (HeLa) | Potency (Hek293T) | Potency (JEG-3)

C/C(=C\C1CCC(C)C2CCC3(C)OC123)C(=O)O (stereo not drawn)
inactive: max response (CRL-7250) -0.564% | max response (HEK293) -3.45% | max response (HaCat) 4.2% | max response (KB-3-1) 8.09% | outcome (NIH3T3 [1]) | outcome (NIH3T3 [2]) | Potency (C33A) | Potency (CAOV3) | outcome (CASKI) | Potency (Es-2) | Potency (HeLa) | Potency (Hek293T) | Potency (JEG-3)

CC/C=C\[C@H](O)[C@H](O)C1=C(C)C(=O)[C@]2(O1)C(=O)N[C@@](O)(C(=O)c1ccccc1)[C@@H]2O
inactive: outcome (CRL-7250) | max response (HEK293) 2.91% | max response (HaCat) -6.31% | outcome (KB-3-1) | outcome (NIH3T3 [1]) | outcome (NIH3T3 [2]) inactive [at 17.4 µM] | Potency (C33A) | Potency (CAOV3) | outcome (CASKI) | Potency (Es-2) | Potency (HeLa) | Potency (Hek293T) | Potency (JEG-3)
